# In all, about 33,000 sequences were measured (“E-score (-0.5 to 0.5)”: median about -0.016, highest 2% from about 0.31 on). Shown is part of a subset that was picked to be rich in the highest values.
# Biological target: Cst6 (UniProt P40535)
# Assay: PBM E-score (8-mer binding enrichment) (E-score (-0.5 to 0.5)); higher = stronger / more preferred TF binding
# Conditions: protein concentration: 200 nM; construct: GST-DNA-binding domain
# Procedure, shortened: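 Universal all-10-mer Agilent arrays, fresh or stripped once, were converted to double-stranded form by primer extension. GST-tagged yeast transcription factors from PURExpress in vitro transcription/translation, full-length or DNA-binding domain only, were applied at about 100-200 nM and detected with fluorescent anti-GST. After masliner normalisation, the Universal PBM Analysis Suite scored each ungapped eight-base word together with its reverse complement by E-score.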
# UniProt P40535, sequence (P40535 whole entry): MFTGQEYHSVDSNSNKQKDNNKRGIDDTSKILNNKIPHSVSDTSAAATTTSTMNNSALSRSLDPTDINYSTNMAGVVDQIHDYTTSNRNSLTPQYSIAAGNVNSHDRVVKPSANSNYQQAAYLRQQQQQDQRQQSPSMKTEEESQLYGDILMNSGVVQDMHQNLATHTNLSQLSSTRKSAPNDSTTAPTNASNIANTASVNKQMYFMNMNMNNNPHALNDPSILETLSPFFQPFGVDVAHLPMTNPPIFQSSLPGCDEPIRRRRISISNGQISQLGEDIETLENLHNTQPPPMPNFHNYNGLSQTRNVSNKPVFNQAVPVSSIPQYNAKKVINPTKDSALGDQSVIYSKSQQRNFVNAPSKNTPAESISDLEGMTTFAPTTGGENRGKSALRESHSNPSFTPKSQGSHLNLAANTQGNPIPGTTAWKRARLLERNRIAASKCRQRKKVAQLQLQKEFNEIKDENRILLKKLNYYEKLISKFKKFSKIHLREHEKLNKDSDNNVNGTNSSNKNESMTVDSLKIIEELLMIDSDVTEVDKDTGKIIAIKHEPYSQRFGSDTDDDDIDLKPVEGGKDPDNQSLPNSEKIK
row,Sequence,PBM E-score
1,AGATGTCA,0.298
2,CATTTGTC,0.0906
3,CGGTCTTC,-0.0638
4,CGCCTCAG,0.00359
5,ACATAACA,0.227
6,CAGTTTTA,0.00126
7,AGAGATCA,-0.0737
8,GTAATCAA,0.313
9,TATAAGAA,0.125
10,ATGCAAAA,0.22
11,ACACACCT,0.0393
12,AGGCGGCG,0.204
13,ATGATTAG,0.158
14,GGGAGTAC,-0.226
15,CCCCTTAA,-0.212
16,CGCCCGCC,-0.129
17,ATGCCTCA,0.11
18,CTCATCAA,0.134
19,CTTCGAAG,-0.21
20,CAACGTAC,0.0567
21,GCCATCAC,0.0711
22,ACTCCGCG,-0.0486
23,CATGACAA,0.14
24,CGGCGCGA,0.35
25,ATTATAAT,0.259

row,Sequence,PBM E-score
1,GGTCAACA,-0.0567
2,GACGCCGC,0.271
3,ACGTACGC,0.229
4,AGTATGAC,0.354
5,AGTAAGGA,-0.0515
6,GTCCCATA,-0.14
7,ACCTGCTA,-0.0708
8,TCCTTGAA,-0.0366
9,ACATAATA,0.345
10,ATTATGGC,0.0901
11,AGTACATC,-0.0114
12,GTAGCGAC,-0.304
13,AGCGGCGC,0.107
14,TATAGGCA,-0.112
15,CATATAAA,0.236
16,CTACCTAG,-0.231
17,CGTAATCA,0.427
18,GGGGAGAA,-0.161
19,AAATTACT,0.222
20,ACATTAAA,0.198
21,ATTAACGC,0.0112
22,CAACGTCG,0.0638
23,AATATGAC,0.35
24,CTAATTTA,0.321
25,ACATCATA,0.443

row,Sequence,PBM E-score
1,ATATGATA,0.296
2,CTAAGACA,0.0903
3,AGTCTAGA,-0.124
4,CGTCACGA,0.449
5,ATACGGGC,-0.204
6,ACCATCGA,-0.0265
7,CAGGCGAG,-0.261
8,AATTTTGC,0.144
9,ATGACGTA,0.498
10,ACCATGAC,0.395
11,ATCCCGAA,0.00888
12,AACGTTGC,-0.0467
13,CACCGTCG,-0.174
14,AGGGGATG,-0.161
15,AACCTACG,-0.043
16,ATCACTCA,0.138
17,TACGTATA,0.328
18,CTCGTCAG,0.127
19,ACGGCGGG,0.108
20,CCAGCTCC,-0.29
21,ACGTCAGA,0.464
22,AATCATAC,0.239
23,AGCAAGCG,-0.11
24,GCGGCACC,0.311
25,GACGTTAA,0.32

row,Sequence,PBM E-score
1,ATGTCAAC,0.251
2,GAGTCATA,0.144
3,CCAATGAC,0.314
4,ATTGCGTC,0.34
5,AAAATTAT,0.378
6,TACTCCCA,-0.0234
7,ATTTAAAA,0.258
8,CCATTCTA,-0.0992
9,ATGATGCC,0.347
10,ACGGCACT,0.352
11,ATTGTTAG,0.129
12,GAAGCTGC,-0.117
13,CCTCATCA,0.161
14,GCGCCGTA,0.384
15,CCGTCGAA,0.0203
16,CTAATAAA,0.169
17,ACCGGTCA,-0.0152
18,ATTGAGCG,-0.0477
19,ATGTTGAA,0.104
20,AGTATATA,0.348
21,CTTCGTCC,-0.155
22,CTGATTAA,0.161
23,TCCTCCGA,-0.395
24,ACCGACGA,-0.0237
25,CATCTAGA,0.019

row,Sequence,PBM E-score
1,ATGACAGA,0.243
2,AGAACGGG,-0.0993
3,AGTACGTC,0.205
4,TACCGACA,0.075
5,GTCACTTA,0.331
6,AGTTACGC,0.0936
7,CATGATGG,-0.0379
8,ATAATCAA,0.16
9,CATGTCAA,0.161
10,AGTAATAG,0.211
11,GTTGCGTA,0.264
12,GATGATAA,0.257
13,CGTGTGAG,0.0162
14,CGCGGCAA,0.134
15,CGATGAAG,0.0389
16,TGACGCAA,0.489
17,ACGCGGCA,0.28
18,CGTATGAA,0.319
19,CAAGTGCC,0.0401
20,AAATGACA,0.298
21,AATGTCGT,0.195
22,CACGTAAC,0.262
23,GATGACGA,0.463
24,CCACGTCA,0.472
25,ATTCGATC,0.153

row,Sequence,PBM E-score
1,GATGTCAC,0.448
2,ATTTCGAG,0.0911
3,CCATCATC,0.146
4,ATGATTAA,0.329
5,CCCAAGAC,-0.0855
6,GCGTCAGC,0.15
7,CCAGTGTC,-0.108
8,CATAAGCA,-0.0945
9,AACGTAAC,0.329
10,TACTAATA,0.222
11,CATCAAGG,-0.0962
12,GTTGGGAA,-0.0904
13,ATTTAATA,0.338
14,CTCCTGGC,-0.195
15,CCGGATCC,-0.199
16,AGTCAATC,0.0291
17,CATGACCC,-0.0425
18,ACGTCAAG,0.373
19,GAGTTTCC,-0.137
20,CTGCGTCA,0.428
21,GTGATAAA,0.201
22,CCGTAAGA,-0.0536
23,GGCGTACC,-0.19
24,ACGTAATA,0.482
25,CACCATTC,0.0213

row,Sequence,PBM E-score
1,ATACAGCC,-0.059
2,TAAGATAA,0.159
3,GTGACGTA,0.496
4,TAATTACA,0.277
5,AATGATTC,0.225
6,AACATAAT,0.246
7,GCGCGTAA,0.224
8,ATGTATGG,0.0177
9,ATTACATG,0.245
10,ACGCAATG,0.24
11,CTCGTCAA,0.0507
12,AGGACTGG,-0.203
13,CGAACGAA,0.0744
14,AATTTTAA,0.25
15,ACATCATG,0.409
16,CGCGGCGA,0.27
17,CCGCTTGA,0.0541
18,CAAAAGAA,0.239
19,TATGACCA,0.202
20,AGGTTCGC,-0.315
21,CACTAATA,0.211
22,CTCAGGCC,-0.258
23,CACGTCTC,-0.097
24,AATGTAAC,0.0559
25,AAAAATTA,0.333

row,Sequence,PBM E-score
1,ATTGCGTG,0.154
2,TGGTCACA,0.0201
3,AGGTAATG,0.101
4,AAATATGA,0.239
5,CCATGGAA,-0.0645
6,AATATTAA,0.334
7,CAATGACA,0.341
8,CATAATAG,0.202
9,CAGGCATC,-0.213
10,CTTACATA,0.25
11,ACAGGCGG,-0.104
12,ATTACGCG,0.326
13,AGCGTCAT,0.423
14,AAGAAAGT,0.153
15,AGTCATAC,0.144
16,CCAAAAGA,0.207
17,CCGATCTC,-0.145
18,GTGCAGAA,0.0789
19,CACTGACA,0.08
20,AGGGGTTC,-0.327
21,AATACGGG,-0.0401
22,CGAGGACG,-0.269
23,AGCATCAC,0.0541
24,AAAGGGAG,-0.152
25,CAATGAAG,0.0658

row,Sequence,PBM E-score
1,ACCGTGAC,0.291
2,ATCATCAA,0.326
3,ACGTCAGG,0.413
4,AAATTACG,0.336
5,CACGCGGC,0.279
6,CATTATCA,0.137
7,CGTCAACG,0.344
8,GGTCACAC,-0.0298
9,TAATAAAA,0.316
10,GGTCATGA,0.239
11,CACGTCAC,0.489
12,CTTATGAC,0.368
13,AGTAATAC,-0.0264
14,ACAATTAT,0.289
15,CAATTGTC,0.0392
16,ATCATTTC,0.246
17,CATGTAAC,0.014
18,ACTCCGAA,-0.169
19,CTCTATAC,-0.125
20,GAGCACCA,-0.219
21,CGACAGAG,-0.315
22,CTGACGGA,0.165
23,AGTTTGAC,0.0432
24,GGCTACAC,-0.0907
25,AAGTGAGA,0.00703

# Reference: the supplement of paper PMC3334620
